pPAFAH inh: inhibitors of human plasma PAF acetylhydrolase (pPAFAH); Q13093; recombinant pPAFAH, FP-rhodamine probe fluorescence polarization; inhibition, % at 3.39 µM; hit rate 1.5% among 330,000; AID 463082;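 active = inhibition above the mean inhibition across the screen plus 3 SD, cut at about 25% in these data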;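 note: inhibitors block binding of the rhodamine activity-based probe so polarization drops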
PAFAH1B2 FP inh: PAFAH1B2 (human) inhibition. AID 492953. recombinant PAFAH1B2, FP-rhodamine activity probe, fluorescence polarization. inhibition, % at 3.39 µM. hit rate 1.2% among 340,000. P68402;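 active = inhibition above the mean of all tested compounds plus 3 SD, cut at about 24% in these data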
PAFAH1B3 inh: inhibitors of human PAFAH1B3. recombinant PAFAH1B3, FP-rhodamine probe, fluorescence polarization. inhibition, % at 3.39 µM. hit rate 0.28% among 340,000. AID 492972;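 active = inhibition above the screen-wide average of all tested compounds plus 3 SD, cut at about 25% in these data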
PAFAH2 inh: inhibitors of human PAFAH2 | recombinant PAFAH2, FP-rhodamine activity probe, fluorescence polarization | Q99487 | inhibition, % at 3.39 µM | hit rate 0.99% among 340,000 | AID 492956;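 active = inhibition above the mean over all tested compounds plus 3 SD, cut at about 30% in these data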;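 note: inhibitors block probe labeling of enzyme so polarization drops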
HTRA1 inhibitor: HTRA1 (human) protease inhibition. inhibition, % at 5.96 µM. Q92743. hit rate 0.5% among 340,000. recombinant HTRA1, FP-rhodamine activity-based probe, fluorescence polarization; in the data active = inhibition above about 36%
DAGLB inhibitor: diacylglycerol lipase beta (human) inhibition | hit rate 0.059% among 340,000 | inhibition, % at 5.17 µM | HEK293T DAGLB membrane lysate, EnzChek fluorogenic substrate; in the data active = inhibition above about 34%
Target sequence (Q8NCG7 whole entry, looked up): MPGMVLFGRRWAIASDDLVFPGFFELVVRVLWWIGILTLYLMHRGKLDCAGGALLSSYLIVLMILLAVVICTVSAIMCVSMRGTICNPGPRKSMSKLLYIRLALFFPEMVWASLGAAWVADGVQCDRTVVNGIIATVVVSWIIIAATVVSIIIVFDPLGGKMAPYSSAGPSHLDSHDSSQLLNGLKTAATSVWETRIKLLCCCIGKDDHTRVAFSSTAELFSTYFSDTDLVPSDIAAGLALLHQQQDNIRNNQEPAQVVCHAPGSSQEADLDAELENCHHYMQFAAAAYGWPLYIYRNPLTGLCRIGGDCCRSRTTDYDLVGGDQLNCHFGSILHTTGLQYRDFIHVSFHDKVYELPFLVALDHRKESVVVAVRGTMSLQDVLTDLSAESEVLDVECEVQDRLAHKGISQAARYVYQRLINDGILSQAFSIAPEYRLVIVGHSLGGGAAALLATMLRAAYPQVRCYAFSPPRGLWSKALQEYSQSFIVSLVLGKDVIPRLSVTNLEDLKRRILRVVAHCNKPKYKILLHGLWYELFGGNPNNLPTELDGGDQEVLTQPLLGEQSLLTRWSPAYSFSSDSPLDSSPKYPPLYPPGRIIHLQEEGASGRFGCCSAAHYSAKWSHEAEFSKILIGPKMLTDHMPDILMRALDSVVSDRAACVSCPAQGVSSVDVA
Numbers stand for hits. Rows were chosen to be rich in hits. Some 2.8% of all compounds tested hit in one or more screens of this group.

Screening O=C(O)c1ccc(-n2cccc2/C=C2/SC(=O)N(CC(=O)N3CCCC3)C2=O)cc1 returned pPAFAH inh 33.6, PAFAH1B2 FP inh inactive, PAFAH1B3 inh inactive, PAFAH2 inh 37.6, HTRA1 inhibitor inactive and DAGLB inhibitor inactive.
CN(Cc1cccc(F)c1)C(=O)c1ccc(S(=O)(=O)N2CCCCCC2)cc1 was read as pPAFAH inh inactive, PAFAH1B2 FP inh inactive, PAFAH1B3 inh inactive, PAFAH2 inh inactive, HTRA1 inhibitor inactive and DAGLB inhibitor inactive.
For Cc1ccc(S(=O)(=O)N2CCOCC2)cc1C(=O)N1CCN(S(=O)(=O)c2ccccc2F)CC1 the results were PAFAH1B2 FP inh inactive, PAFAH1B3 inh inactive, PAFAH2 inh inactive, HTRA1 inhibitor inactive and DAGLB inhibitor inactive.
`CCN(C(=O)CSc1ncccc1C(=O)O)C1CCCCC1` gave pPAFAH inh inactive, PAFAH1B2 FP inh 29, PAFAH1B3 inh inactive, PAFAH2 inh inactive, HTRA1 inhibitor inactive and DAGLB inhibitor inactive.
For NC(=O)C1(N2CCCCC2)CCN(CC(=O)Nc2ccc(Oc3ccccc3)cc2)CC1 the results were pPAFAH inh 28.1, PAFAH1B2 FP inh inactive, PAFAH1B3 inh inactive, PAFAH2 inh inactive, HTRA1 inhibitor inactive and DAGLB inhibitor inactive.
Screening Cc1ccc(C)c(N2CCN(C(=O)c3ccc4nc(-c5ccco5)c(-c5ccco5)nc4c3)CC2)c1 returned pPAFAH inh 31, PAFAH1B2 FP inh inactive, PAFAH1B3 inh inactive, PAFAH2 inh inactive, HTRA1 inhibitor inactive and DAGLB inhibitor inactive.
For COc1ccc(NC(=O)CCC2CCCC2)cc1OC the results were pPAFAH inh inactive, PAFAH1B2 FP inh inactive, PAFAH1B3 inh inactive, PAFAH2 inh inactive, HTRA1 inhibitor inactive and DAGLB inhibitor inactive.
For CCCCOC(=O)c1ccc(NS(=O)(=O)c2cc(-c3nnnn3CC)ccc2OC)cc1 the results were pPAFAH inh 28, PAFAH1B2 FP inh inactive, PAFAH1B3 inh inactive, PAFAH2 inh inactive, HTRA1 inhibitor inactive and DAGLB inhibitor inactive.
COCc1ccc(-c2c(-c3ccsc3)sc3ccccc23)cc1 was read as pPAFAH inh 25, PAFAH1B2 FP inh inactive, PAFAH1B3 inh inactive, PAFAH2 inh inactive, HTRA1 inhibitor inactive and DAGLB inhibitor inactive.
Screening CC(C)(C)c1cc(=O)[nH]c(SCc2ccccc2Cl)n1 returned pPAFAH inh 27, PAFAH1B2 FP inh inactive, PAFAH1B3 inh inactive, PAFAH2 inh inactive, HTRA1 inhibitor inactive and DAGLB inhibitor inactive.
Screening COc1ccc(N(C(=O)CNC(=O)c2ccco2)C(C(=O)NC2CCCCC2)c2ccco2)cc1 (stereo not drawn) returned pPAFAH inh inactive, PAFAH1B2 FP inh 26, PAFAH1B3 inh inactive, PAFAH2 inh inactive, HTRA1 inhibitor inactive and DAGLB inhibitor inactive.
`O=S(=O)(c1ccccc1)c1cc(O)ccc1O` gave pPAFAH inh inactive, PAFAH1B2 FP inh inactive, PAFAH1B3 inh inactive, PAFAH2 inh inactive, HTRA1 inhibitor inactive and DAGLB inhibitor inactive.
Cc1ccc(S(=O)(=O)N(C)C)cc1NC(=O)C(C)OC(=O)C1CCCCC1 (stereo not drawn) was read as pPAFAH inh inactive, PAFAH1B2 FP inh inactive, PAFAH1B3 inh inactive, PAFAH2 inh inactive, HTRA1 inhibitor inactive and DAGLB inhibitor inactive.
Screening S=c1[nH]nc(-c2ccc(Cl)cc2)n1Cc1ccccc1 returned pPAFAH inh inactive, PAFAH1B2 FP inh 37, PAFAH1B3 inh inactive, PAFAH2 inh inactive, HTRA1 inhibitor inactive and DAGLB inhibitor inactive.
Screening Cc1ccc(S(=O)(=O)CCC(=O)OCC(=O)Nc2cc(S(=O)(=O)N3CCOCC3)ccc2C)cc1 returned pPAFAH inh inactive, PAFAH1B2 FP inh inactive, PAFAH1B3 inh inactive, PAFAH2 inh inactive, HTRA1 inhibitor inactive and DAGLB inhibitor inactive.
Cc1ccc(C(=O)OCC(=O)c2c[nH]c3ccccc23)cc1S(=O)(=O)N1CCOCC1 was read as PAFAH1B2 FP inh inactive, PAFAH1B3 inh inactive, PAFAH2 inh inactive, HTRA1 inhibitor inactive and DAGLB inhibitor inactive.
Screening CCCNC(=O)COC(=O)c1ccc(-c2ccccc2)cc1 returned pPAFAH inh 24.8, PAFAH1B2 FP inh inactive, PAFAH1B3 inh inactive, PAFAH2 inh 60.2, HTRA1 inhibitor inactive and DAGLB inhibitor inactive.
`N=c1sccn1CC(=O)NC(c1ccccc1)c1ccccc1` gave pPAFAH inh inactive, PAFAH1B2 FP inh inactive, PAFAH1B3 inh inactive, PAFAH2 inh inactive, HTRA1 inhibitor inactive and DAGLB inhibitor inactive.
COc1ccc(CN(C)CC(=O)Nc2sc3c(c2C#N)CCC3)c(OC)c1 was read as pPAFAH inh inactive, PAFAH1B2 FP inh 24, PAFAH1B3 inh inactive, PAFAH2 inh inactive, HTRA1 inhibitor inactive and DAGLB inhibitor inactive.
Screening COC(=O)Cc1c(C)c2ccc(OCC(=O)NC3CCS(=O)(=O)C3)cc2oc1=O (stereo not drawn) returned pPAFAH inh inactive, PAFAH1B2 FP inh inactive, PAFAH1B3 inh inactive, PAFAH2 inh inactive, HTRA1 inhibitor inactive and DAGLB inhibitor inactive.
`CC(C)(C)c1[nH]nc2c1C(C1C=CCCC1)C(C#N)=C(N)O2` (stereo not drawn) gave pPAFAH inh inactive, PAFAH1B2 FP inh 27, PAFAH1B3 inh inactive, PAFAH2 inh inactive, HTRA1 inhibitor inactive and DAGLB inhibitor inactive.
For O=C(Nc1ccc(Cl)c(Cl)c1)N1CCCCCC1 the results were pPAFAH inh inactive, PAFAH1B2 FP inh inactive, PAFAH1B3 inh inactive, PAFAH2 inh inactive, HTRA1 inhibitor inactive and DAGLB inhibitor inactive.
`CCOC(=O)c1c(NC(=O)/C=C/C(=O)O)sc(C)c1-c1ccc(F)cc1` gave pPAFAH inh 26, PAFAH1B2 FP inh inactive, PAFAH1B3 inh inactive, PAFAH2 inh inactive, HTRA1 inhibitor inactive and DAGLB inhibitor inactive.
CCc1ccccc1NC(=O)CCC(=O)c1cccs1 was read as pPAFAH inh inactive, PAFAH1B2 FP inh inactive, PAFAH1B3 inh inactive, PAFAH2 inh inactive, HTRA1 inhibitor inactive and DAGLB inhibitor inactive.
For COc1ccc(NC(=O)COC(=O)c2ccc(-n3nc(C)cc3C)cc2)cc1OC the results were pPAFAH inh 27, PAFAH1B2 FP inh inactive, PAFAH1B3 inh inactive, PAFAH2 inh inactive, HTRA1 inhibitor inactive and DAGLB inhibitor inactive.
`CCC(Oc1ccccc1)C(=O)Nc1nnc(S(=O)(=O)Nc2ccccc2)s1` (stereo not drawn) gave pPAFAH inh 33, PAFAH1B2 FP inh inactive, PAFAH1B3 inh inactive, PAFAH2 inh inactive, HTRA1 inhibitor inactive and DAGLB inhibitor inactive.
Brc1cc2c(cc1CSc1ncccn1)OCO2 was read as pPAFAH inh inactive, PAFAH1B2 FP inh inactive, PAFAH1B3 inh inactive, PAFAH2 inh inactive, HTRA1 inhibitor inactive and DAGLB inhibitor inactive.
Screening Cc1c(Cc2ccccc2)sc(N)c1C(N)=O returned pPAFAH inh 28.
CC(=O)N1CCN(c2ccc(NC(=O)c3cc4ccccc4o3)cc2)CC1 was read as pPAFAH inh 26.0, PAFAH1B2 FP inh inactive, PAFAH1B3 inh inactive, PAFAH2 inh inactive, HTRA1 inhibitor inactive and DAGLB inhibitor inactive.
